# Sampled rows, rich in hits. Any-hit rate of the full collection: about 12%.
# Shiga toxin inh = Shiga toxin inhibition; Vero cells, Shiga toxin protein synthesis inhibition reporter; inhibition, % at 38.7 µM; 290,000 compounds, 9.2% hits; in the data active = inhibition mostly above about 28%, no sharp cut-off; inactive = mostly below about 43%; also: 0% is about no effect
# NS1 function inh = influenza NS1 inhibition | Potency, µM (highest dose often 46.1 µM), for inactives: at the top dose activity, positive = more growth | 270,000 compounds, 0.4% hits | AID 2326; also: potency is read from the fitted curve at half-maximal effect; actives are rising curves; nearly all actives have a fitted effect of over 50% in size
#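 OD600 was taken as the measure of yeast growth restored by compound in an NS1-expressing S. cerevisiae strain. Cells had been washed out of glucose medium and diluted 1:100 into galactose -URA medium, pH 6.0.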
# Cycloheximide cs = counter-screen hit for Shiga toxin inhibitors, cycloheximide | cell reporter, cycloheximide protein synthesis inhibition counterscreen | max response, % | 300,000 compounds, 12% hits | AID 2314; in the data active = max response mostly above about 13%, no sharp cut-off; inactive = mostly below about 14%; also: read at 38.3 µM for the half of the compounds with a filed dose; 0% is about no effect
# SARS PLP yeast = SARS-CoV PLP inhibition in yeast; 330,000 compounds, 0.19% hits; Potency, µM (titrated, usually from 32.9 µM), for inactives: top-dose activity, positive = growth rescue, most hits filed as activators; AID 485353; S. cerevisiae expressing SARS-CoV PLpro, growth rescue; also: potency is read from the fitted curve at half-maximal effect; 0% is about no effect; nearly all actives have a fitted effect of over 55% in size
# The depositor's hits bear a star; ? = inconclusive; · = no result shown; + = active, no number; ! = a repeat was not active. Unless noted, calls follow the shape of the full dose curve.
SMILES,Shiga toxin inh,NS1 function inh,Cycloheximide cs,SARS PLP yeast
Cc1ccc(C)c(C(=O)COc2ncnc3ccccc23)c1,70.2*,·,28.2,-1.5%
CCn1nc(C)c(Br)c1-c1nc(CS(=O)(=O)c2ccc(F)cc2)no1,-3.1,0.6%,7.1,0.6%
Cc1c(C)c2cc(Cl)c(OCC(=O)NC3CC(C)(C)NC(C)(C)C3)cc2oc1=O,3.8,-1.2%,9.0,-3.9%
COc1ccc(NC(C)=O)cc1NC(=O)c1ccc(Cl)cc1,18.0,·,7.2,-0.2%
COc1cc2[nH]c(-c3ccc(C)cc3)cc(=O)c2cc1OC,+!,15.0%,29.3*,15.5%
CCOC(=O)C(C#N)c1ccccn1 (stereo not drawn),64.0,0.5%,29.4*,0.8%
COc1cccc(/C=N/Nc2ncnc3scc(-c4ccccc4)c23)c1O,-2.1,-17.2%,-0.3,?
CCS(=O)(=O)NCc1csc(-c2ccccc2)n1,9.9,-13.5%,14.8*,-5.0%
O=C1c2ccccc2NC(c2ccc3c(c2)OCCO3)N1c1ccc2c(c1)OCCO2 (stereo not drawn),80.6*,-1.2%,44.0*,?
COc1cccc(C(C(=O)NCC2CCCO2)N(C(=O)Cn2nnc3ccccc32)c2ccc(NC(C)=O)cc2)c1 (stereo not drawn),-4.0,-1.2%,-0.4,-2.8%
Clc1ccc(CCNc2ncnc3nc[nH]c23)cc1,30.2,-10.4%,14.2,-1.2%
CCN(CC)c1ccc(/C=C(/C#N)c2nc3ccccc3[nH]2)c(OC(C)C)c1,119.2*,-0.4%,47.6*,-10.8%
COc1ccc(-c2nc3c4ccccc4[nH]c(=O)n3n2)cc1,54.7*,-10.5%,23.6*,·
COc1ccc(C=O)cc1OS(=O)(=O)c1ccc(NC(C)=O)cc1,-9.2,8.4%,5.3,4.2%
CC(=O)c1ccc(N2CCN(C(=O)C(=O)c3c(C)[nH]c4ccccc34)CC2)cc1,16.4,7.0%,15.4*,-4.1%
Cc1cc(N/N=C2/CCCc3ccccc32)nc2ccccc12,57.2*,·,54.0*,-9.9%
Cc1ccc(C(=O)OCC(=O)c2ccc[nH]2)s1,76.1*,0.0%,29.6*,-0.2%
COc1cccc(NC(=O)NCCCCc2ccccc2)c1,23.8,-106.9%,30.7*,-7.2%
COC(=O)Cc1sc(-c2ccccn2)nc1-c1ccccc1,-9.5,·,13.1,2.1%
O=C(c1ccco1)N1CCN(c2c(-c3ccccc3)c3cc(Cl)ccc3[nH]c2=O)CC1,-5.4,·,-1.1,2.4%
CCC(C)(C)NC(=O)Cc1ccc(F)cc1,-11.6,3.2%,1.1,1.4%
CC(C)(C)c1cnnn1-c1ccc(/C=N/Nc2ccc([N+](=O)[O-])cc2)cc1,-12.8,-3.8%,-0.8,?
N#Cc1c(/N=C/c2cc3ccccc3s2)sc2c1CCC2,32.9*,-1.7%,19.9*,-13.1%
COc1cccc(/C=C2\SC(=S)N(CC3CCCO3)C2=O)c1 (stereo not drawn),38.4*,-18.9%,26.2*,-16.2%
O=C(c1ccccc1)N1CCCCC(S(=O)(=O)c2ccc3ccccc3c2)C1=O (stereo not drawn),20.9,2.3%,-1.9,-0.2%
SMILES,Shiga toxin inh,NS1 function inh,Cycloheximide cs,SARS PLP yeast
COc1ccccc1NS(=O)(=O)c1ccc(C)c(NC(=O)c2c(C)noc2C)c1,·,·,·,6.2%
COc1ccc(C(CNC(=O)c2ccc(-c3ccccc3)cc2)N(C)C)cc1OC (stereo not drawn),33.9,-11.1%,10.0*,1.2%
COc1ccccc1NC(=O)Cn1nnc(-c2ccccc2NC(=O)c2cc3ccccc3oc2=O)n1,80.1*,-0.1%,39.3*,2.1%
COc1ccc(NC(=O)CSc2ccc(C)cc2)cc1,80.9*,13.6%,32.9*,13.2%
COc1ccc(-c2cc(C(=O)Nc3cc(OC)c(OC)c(OC)c3)no2)cc1OC,-14.3,-1.5%,1.0,?
COc1ccc(-c2cc(C(=O)N3CCCc4ccccc43)no2)cc1,93.5*,-43.6%,43.8*,-25.2%
COc1ccc(NC(=O)CSc2nc(N)c(C(=O)Nc3ccc(N(C)C)cc3)s2)cc1,123.5*,0.0%,39.7,-3.9%
Cc1ccc(C(=O)Nc2cc([N+](=O)[O-])ccc2F)s1,+,-2.1%,9.6,1.9%
CC(C)(C)c1cc(C(=O)N/N=C/c2ccc(O)cc2)n(-c2ccccc2)n1,-6.2,-0.4%,-1.8,15.9%
CN(C)c1ccc2c(c1)N=C(c1ccco1)OP2(=S)N1CCOCC1 (stereo not drawn),76.6*,-13.6%,31.1*,?
O=C(CCSc1ccccc1)N1CCN(C(=O)c2ccco2)CC1,99.3*,-14.9%,35.2*,-0.2%
COc1ccc(OC)c(NC(=O)CSc2ccc3nnc(-c4cccnc4)n3n2)c1,13.1,·,7.6,-0.6%
COc1ccc(S(=O)(=O)N2CCCCC2)cc1C(=O)N1CCCC1,12.6,16.6%,-5.0,-5.8%
O=C(Nc1ccc(S(=O)(=O)Nc2nccs2)cc1)c1c(F)c(F)c(F)c(F)c1F,-12.9,0.4%,1.0,-6.0%
O=C(CNC(=O)c1ccc2ccccc2c1)NCc1ccccc1F,-18.4,-9.3%,-3.2,-2.0%

# Compound activity from PubChem.
